Measured values reported in PubChem BioAssay (NCI).
Compounds without any hit were thinned out: in the full panel of roughly 79,000, 15% have a hit. Rule as the data show it: active = growth inhibition above about 70%; inactive = the rest.

Assays:
[1] = NCI Yeast Anticancer Drug Screen. Data for the rad50 strain (AID 155);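 also: 0% = growth of vehicle-only cultures of the same strain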; settings: S. cerevisiae rad50 strain growth inhibition; at 50.0 µM; stronger effect = higher value
How it was run: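 Compounds were tested on a yeast strain with an engineered DNA damage repair alteration; the reported value is growth inhibition normalised to vehicle treatment.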

[2] = NCI Yeast Anticancer Drug Screen. Data for the mec2-1 strain (AID 157); settings: S. cerevisiae mec2-1 strain, at 50.0 µM, stronger effect = higher value
How it was run: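 Cells of the genetically defined mec2-1 yeast strain are incubated with test compound. Inhibition of growth is calculated against vehicle-treated controls.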

[3] = NCI Yeast Anticancer Drug Screen. Data for the sgs1 mgt1 strain (AID 161);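 also: 0% = growth of cultures given vehicle only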; settings: S. cerevisiae sgs1 mgt1 strain, at 50.0 µM, stronger effect = higher value
How it was run: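 Inhibition of yeast growth, normalised to vehicle-treated controls, is reported for a strain bearing genetic alterations in DNA damage repair.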

[4] = NCI Yeast Anticancer Drug Screen. Data for the cln2 rad14 strain (AID 165);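 also: 0% = growth equal to vehicle treated cultures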; settings: S. cerevisiae cln2 rad14 strain, at 50.0 µM, stronger effect = higher value
How it was run: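 The screen exposed genetically defined yeast (cln2 rad14) to test compounds and scored growth inhibition relative to vehicle-treated controls.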

[5] = NCI Yeast Anticancer Drug Screen. Data for the bub3 strain (AID 167); settings: S. cerevisiae bub3 mutant strain, at 50.0 µM, stronger effect = higher value
How it was run: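 Growth of a checkpoint-deficient yeast mutant is measured after compound exposure. Values represent inhibition relative to vehicle.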

Measured: growth inhibition

C[n+]1ccc(/C=C\c2ccc3c(c2)OCO3)cc1
inactive: [1] -1.4% | [2] -26.9%

O=C(O)c1ccccc1C(=O)NNC(=O)c1ccccc1C(=O)O
inactive: [1] 4.65% | [2] -5.3%

Cc1ccc(N2C(=O)CC(Sc3ccccc3N)C2=O)cc1Cl (configuration not stated)
inactive: [1] -15.5% | [2] -35.6%

CCC1OC2(C)CC(C#N)(C#N)C1(C#N)C(=N)O2 (configuration not stated)
inactive: [1] 0.6% | [2] -3.9% | [3] -46.4% | [4] -8.2% | [5] -31.4%

CCCCCCCCCOCC(O)COc1ccccc1[N+](=O)[O-] (configuration not stated)
inactive: [1] -9.2% | [2] -15.9%

CC1=CC(=O)c2ccc(C)cc2C1=O
inactive: [1] -8.9% | [2] -24.4% | [3] -6.9% | [4] -18.9% | [5] -0.4%

OC1CCC2CN3CCc4c([nH]c5ccccc45)C3CC2C1 (configuration not stated)
inactive: [1] 23.6% | [2] -9.5%

CC(=N\N=C\c1ccccn1)/C(C)=N/N=C/c1ccccn1
inactive: [1] 7.8% | [2] 10.3% | [3] -4.4% | [4] 30.6% | [5] -14.2%

Oc1cc(Br)ccc1C=Nc1ccc(N2CCCCC2)cc1
inactive: [1] 25.4%

C[C@@H]1CC[C@H]2C(C)(C)[C@H]3C[C@@]12CC[C@@]3(C)O
inactive: [1] 21.9% | [2] -16.9% | [3] 12.8% | [4] 14.1% | [5] 11.8%

O=C1CC(c2ccccc2)NCCCCN2CC(CN1)C(C(O)c1ccccc1)C2=O (configuration not stated)
inactive: [1] -20.4% | [2] -34.8% | [3] -39.4% | [4] 8.95% | [5] -44.6%

C=C1C(=O)OC2/C=C(\CO)CC/C=C(\CO)CC(OC(=O)C(C)C)C12 (configuration not stated)
inactive: [1] -17% | [2] -13.4% | [3] -16% | [4] 24.4% | [5] -7%

CCCCCCCCCCCC(O)CCCCC (configuration not stated)
inactive: [1] -15% | [2] -48.4%

O=C(O)c1ccc(NCn2c(=S)[nH]c3ccccc32)cc1O
inactive: [1] -7.6% | [2] -42.5%

Clc1ccc(C2C3COc4ccccc4C3=NN2c2ccccc2)cc1 (configuration not stated)
inactive: [1] -26.1% | [2] -29.9% | [3] -14.8% | [4] 0.5% | [5] -29.5%

COc1ccc(/C=C(\C#N)c2ccc(C)cc2)cc1OC
inactive: [1] 50.4% | [2] 52.8%

COc1ccc(/C(C#N)=C2C=C(Cl)/C(=N/O)C=C/2Cl)cc1
inactive: [1] -6.55% | [2] -7.45%

Cc1ccc(NC2=N/C(=C/c3ccccc3)C(Cl)=N2)cc1
inactive: [1] -10.1% | [2] -30.6% | [3] 16.9% | [4] 10.9% | [5] 14.3%

C[n+]1ccccc1/C=C/c1cccc(O)c1
inactive: [1] 14% | [2] -19.9%

O=C1c2ccccc2C(=O)N1/N=C/c1cc(Br)ccc1O
inactive: [1] 22.2% | [2] -4.35%

COc1ccc(COC(=O)N=[N+]=[N-])cc1
inactive: [1] 19.1% | [2] 3.85%

Cc1ccc(-c2noc(CC(=O)c3ccc([N+](=O)[O-])cc3)n2)cc1
inactive: [1] 14.4% | [2] 5.85%

C1CCCCNCCC1
inactive: [1] -22.8% | [2] -22.2% | [3] -56.5% | [4] -3.4% | [5] -26.7%

N#C/C(=C1C=C/C(=N/O)C(Br)=C/1)c1ccccc1
inactive: [1] 50.1% | [2] 13.2%

CC(=O)CC1CCCC(CC(C)=O)N1C (configuration not stated)
inactive: [1] -9.3% | [2] -19.2%

CCOC(=O)CC(=O)c1ccc(C)cc1
inactive: [1] -13.6% | [2] -3.45%

NC(Cc1ccc(S(=O)(=O)O)cc1)C(=O)NC(Cc1ccc(S(=O)(=O)O)cc1)C(=O)NC(Cc1ccc(S(=O)(=O)O)cc1)C(=O)NC(Cc1ccc(S(=O)(=O)O)cc1)C(=O)O (configuration not stated)
inactive: [1] -6.5% | [2] 5.65% | [3] 5.2% | [4] -2.3% | [5] 5.85%

CCOC(=O)c1c(C)nc(C)c(C(=O)OCC)c1-c1cccc([N+](=O)[O-])c1
inactive: [1] 29.1% | [2] 2.35%

Cc1ccc2oc(C)[n+](CCC(=O)O)c2c1
inactive: [1] 15.7% | [2] 6.45%
